From ChEMBL document CHEMBL3988442, “University of Dundee, Small-Polar-MMV Screening Library” (2021) come the findings set out here.

The whole screen tested about 69,000 compounds, of which about 950 (1.4%) showed an effect of 50% or more. This excerpt belongs to a sample that is enriched for strong results.

This assay concerns Mycobacterium tuberculosis. Kind of assay: Cornell M. t heat shock assay. Further: in the data most compounds retested in dose-response had high values. On the set-up: dose or concentration left out as unconfirmed. Format: functional, organism-based.
On to `CCc1cc(N(C)Cc2cc[nH]n2)n2nc(C)c(C)c2n1`, for which the “Percent Effect” value was 19.05%. Consider `CN(C)CCN(C(=O)Cc1ccc2c(c1)OCCO2)C1CCN(C)CC1.O=C(O)CC(O)(CC(=O)O)C(=O)O`, for which the “Percent Effect” value was -33.14%. `Cc1oncc1C(=O)N1C[C@H](OCc2ccccn2)[C@H]2OCCC[C@H]21.O=C(O)C(F)(F)F`: the “Percent Effect” value stood at -20.31%.

In the case of `CCc1nnc2n1CCN(Cc1ncc(-c3ccc(Cl)cc3)o1)C2`, the “Percent Effect” value is recorded as -1.022%. On to `CN(C)CCOCC1CN(Cc2cccs2)Cc2ccnn2C1.O=C(O)C(F)(F)F.O=C(O)C(F)(F)F.O=C(O)C(F)(F)F` (centres undefined), for which the “Percent Effect” value is recorded as -22.31%. In the case of `O=C(O)C(F)(F)F.c1coc(CN2CCCn3c(nnc3Cn3cccn3)C2)c1`, the “Percent Effect” value is -27.42%. With `CCn1ncc2c1CCCC2NCc1ccc(C)s1` (centres undefined), the “Percent Effect” value is listed as 16.54%. Regarding `Cc1nnc2n1CCN(Cc1ncc(-c3ccc(F)cc3)o1)C2`, the “Percent Effect” value is 77.14%. As to `CSc1ccc(CN(CCO)Cc2nccn2C)cc1`, the “Percent Effect” value is reported as -17.8%. As for `CC(C)n1cnc2ccc(NC(=O)CCCn3cccn3)cc2c1=O`, the “Percent Effect” value is recorded as -15.69%. As to `COC(=O)N1C[C@H]2CC[C@@H]1CN(Cc1cscn1)C2`, the “Percent Effect” value turned out to be 1.905%. With `Cc1cnn(CC2CN(CCS(C)(=O)=O)CCO2)c1` (centres undefined), the “Percent Effect” value was 3.305%. Turning to `Cl.Fc1cccc(CN2CCC(c3cc4ncccc4cn3)CC2)c1F`, the “Percent Effect” value is 102.4%. `c1ccc(Cn2ccnc2CNC2CCCOc3ccccc32)cc1` (centres undefined): the “Percent Effect” value is 104.4%.

For the compound `Cc1cc(NCc2ccc(C#N)cc2)n2nc(C)cc2n1`, the “Percent Effect” value is given as -9.847%.

For the compound `Cc1ccc(C2(O)CCN(Cc3nc(C)n4ccccc34)CC2)nc1`, the “Percent Effect” value is on record as 43.96%. In the case of `Cc1nnc(SCc2ccccn2)s1`, the “Percent Effect” value is 4.26%. With `COc1ccc(CN2C[C@@H]3OCCN(CCN4CCCC4)[C@@H]3C2)cc1.O=C(O)C(F)(F)F.O=C(O)C(F)(F)F.O=C(O)C(F)(F)F`, the “Percent Effect” value was -18.96%.

As to `CNC(=O)[C@H]1C[C@@H]2CN(Cc3csc(C)n3)C[C@@H]2N1S(C)(=O)=O.O=C(O)C(F)(F)F`, the “Percent Effect” value is on record as 2.273%. The value for `CCCS(=O)(=O)N1CCCC(c2nc(-c3ccccc3)c[nH]2)C1` (centres undefined) was 97.89%.

Consider `COCC1c2nnn(CC3CC3)c2CCN1C(=O)c1cc(C)[nH]c1C` (centres undefined), for which the “Percent Effect” value came out at 70.57%. For `CNC(=O)c1cc2c(nc1N(C)C)CCN(c1ncc(C)cn1)CC2.O=C(O)C(F)(F)F`, the “Percent Effect” value is listed as 38.06%. The value for `c1ccc(COC2CCN(c3cncc(-n4cccn4)n3)CC2)cc1` was 53.35%; that for `CC(Cn1cccn1)NCc1csc(COc2ccc(F)cc2)n1` (centres undefined) was 104%; that for `Cc1ccccc1CN1C[C@@H]2COC[C@]2(CNC(=O)C2CCC2)C1.O=C(O)C(F)(F)F` was 17.62%.

As for `Cl.c1nnc(Nc2cncc(C3CCCN3)n2)s1` (centres undefined), the “Percent Effect” value stood at 104.6%. As for `COc1cccc(-c2nc(CNCCc3cccnc3)cs2)c1`, the “Percent Effect” value is reported as -0.6336%. As to `O=C(C1CCCO1)N1CCC2(CC1)COCCN(Cc1cccnc1)C2.O=C(O)C(F)(F)F.O=C(O)C(F)(F)F` (centres undefined), the “Percent Effect” value was -5.406%.

On to `Cl.O=C(N1CCCC1)C1(Cc2ccc(-c3cccs3)cc2)CCNC1` (centres undefined), for which the “Percent Effect” value is -20.63%. Take `Cc1noc(C)c1CN1C[C@@H]2COC[C@H](C(=O)N3CCCCO3)[C@@H]2C1.O=C(O)C(F)(F)F`: the “Percent Effect” value is 10.78%.

For `Cc1cccc(CN2CCC(NCC3CNc4cc(C)nn4C3)CC2)c1` (centres undefined), the “Percent Effect” value stood at 108.8%. Take `Cc1cnn(CC2CCCN2Cc2noc(-c3ccccc3)n2)c1` (centres undefined): the “Percent Effect” value is reported as -2.457%.

With `Cc1ccc(N2CCN(c3ccccc3C)CC2C)nn1` (centres undefined), the “Percent Effect” value is listed as 2.644%. For the compound `c1cncc(-c2nc3c(c(NCC4(c5ccncc5)CC4)n2)CCC3)c1`, the “Percent Effect” value was -38.69%. To `O=C(NCCc1cccs1)[C@H]1CO[C@H]2CCN(CC3CC3)C[C@H]2C1.O=C(O)C(F)(F)F` belongs 1.069%; to `c1cc(CN(CCCn2ccnc2)Cc2ccoc2)ccn1`, 0.7312%. For `CC(C)n1nc(CN2CCOCC2)c2c1CN(C(=O)c1ccno1)C2.O=C(O)C(F)(F)F`, the “Percent Effect” value was found to be 17.65%. Take `Cc1ccsc1CN(Cc1cccnc1)C1CC(C)(C)NC(C)(C)C1.O=C(O)CC(O)(CC(=O)O)C(=O)O`: the “Percent Effect” value is -32.2%. `COCCNc1nc2c(c(NCc3ccncc3)n1)CCNCC2`: the “Percent Effect” value is -8.417%. For `COc1c(CNC(c2nccn2C)C(C)C)c(C)nn1C` (centres undefined), the “Percent Effect” value stood at 2.612%. Take `CC(=O)Nc1ccc(OCc2noc(C(=O)N3CCCCCC3)n2)cc1`: the “Percent Effect” value is on record as 51.07%. Consider `CC(Cn1cccn1)NCc1ccc(Cl)s1` (centres undefined), for which the “Percent Effect” value is given as -2.882%.

Turning to `CN(C)[C@@H]1CN(C(=O)Cc2ccccc2)[C@@H]2CCCO[C@H]12.O=C(O)C(F)(F)F`, the “Percent Effect” value was -12.48%. On to `O=C(CN1CCCCC1Cn1cncn1)Nc1ccncc1` (centres undefined), for which the “Percent Effect” value stood at -9.468%. The value for `O=C(O)C(F)(F)F.O=C(c1c[nH]cn1)N1CCC(F)(F)C2(CCN(c3ncccn3)C2)C1` (centres undefined) was -10.36%; that for `CC1CCN(c2cncc(CCC3CCCN3)n2)CC1.Cl` (centres undefined) was -9.936%. With `O=C(O)C(F)(F)F.O=C(c1cscn1)N1CC[C@@H]2[C@@H]1CCN2CC1CCOCC1`, the “Percent Effect” value was 39.35%.

For the compound `Cc1cccc(Nc2cc(C)nc(C3CCCCN3CC(N)=O)n2)n1` (centres undefined), the “Percent Effect” value is -15.32%. To `COc1ccc(CN2C[C@@H]3CC[C@H](C2)N(S(=O)(=O)C2CC2)C3)cc1` belongs -4.175%. In the case of `CCn1nc(CC(C)C)cc1C(=O)NCCn1cccc1`, the “Percent Effect” value is recorded as 49.17%. On to `CNC(=O)NCC1CCC2(CCN(C(=O)c3cccnc3)CC2)CO1.O=C(O)C(F)(F)F` (centres undefined), for which the “Percent Effect” value is recorded as 9.868%.

With `NC(=O)CN1CCC(c2noc3cc(F)ccc23)CC1`, the “Percent Effect” value is -31.79%. To `Cc1c[nH]nc1C1CCCN1Cc1ncc[nH]1.O=CO` (centres undefined) belongs -1.504%. `O=C(NC1CC1)[C@@]12CCO[C@@H]1CCN(Cc1ccc3c(c1)OCO3)C2.O=C(O)C(F)(F)F`: the “Percent Effect” value is on record as 3.117%.
